Source: PubChem
Only some compounds are listed: those with a hit (about 2.4% of all), similar ones and a draw of the others.
D2 ag-1: HTS Assay for Allosteric Agonists of the Human D2 Dopamine Receptor: Primary Screen for Agonists; 340,000 compounds, 0.53% hits; activation, % at 2 µM; HEK293 T-REx D2 cells, calcium flux agonist mode; D(2) dopamine receptor (Homo sapiens), P14416;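 active = activation over 3 SD above normal in the single-dose calcium agonist read, cut at about 30% in these data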; also: 0% is about no effect
Target sequence (P14416 whole entry, looked up): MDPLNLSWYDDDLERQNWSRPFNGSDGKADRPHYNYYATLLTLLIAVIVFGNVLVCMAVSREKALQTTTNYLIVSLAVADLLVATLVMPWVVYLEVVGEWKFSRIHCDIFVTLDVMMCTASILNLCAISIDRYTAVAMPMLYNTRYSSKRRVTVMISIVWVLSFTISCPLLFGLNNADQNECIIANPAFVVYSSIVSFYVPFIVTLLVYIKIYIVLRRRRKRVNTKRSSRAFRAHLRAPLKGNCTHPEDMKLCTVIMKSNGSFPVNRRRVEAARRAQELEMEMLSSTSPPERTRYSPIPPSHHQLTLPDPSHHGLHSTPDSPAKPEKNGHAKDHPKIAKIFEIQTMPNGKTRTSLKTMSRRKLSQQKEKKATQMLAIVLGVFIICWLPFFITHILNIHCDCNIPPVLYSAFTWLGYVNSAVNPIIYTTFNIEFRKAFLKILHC
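In this primary screen, compounds producing a positive calcium signal within 180 s of addition to tetracycline-induced, force-coupled HEK293 Trex D2 cells are flagged; cells are dye-loaded with a no-wash calcium kit beforehand.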
D2 PAM-1: Beta-Arrestin HTS for Positive Allosteric Modulators of the Human D2 Dopamine Receptor: Potentiators; D(2) dopamine receptor (Homo sapiens), P14416; DiscoveRx D2 beta-arrestin cells, luminescence, 90 min; 100% = 57 uM dopamine signal; potentiation, % (no concentration beside the values); 360,000 compounds, 0.23% hits; in the data active = potentiation above about 50%
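D2 cells co-treated with compound plus 50 nM dopamine (EC20) for 90 min at 37 deg C to detect potentiation. Beta-arrestin recruitment was read as enzyme-fragment luminescence after 1 h at ambient temperature. Full response was set by 57 uM dopamine.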
D2 antag: HTS Assay for Allosteric Antagonists of the Human D2 Dopamine Receptor: Primary Screen for Antagonists; D(2) dopamine receptor (Homo sapiens), P14416; HEK293 TREx D2 cells, calcium flux, dopamine EC80; inhibition, % at 10 µM; 340,000 compounds, 2% hits; in the data active = inhibition above about 30%; inactive = below that, where a call was filed; also: 0% is about no effect
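Overnight-induced (tetracycline, 30 C) HEK293 T-REx cells carrying force-coupled D2 receive a no-wash calcium dye, then compound, then EC80 dopamine at 180 s; signals are read kinetically throughout.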
D2 ag-2: Beta-Arrestin HTS for Positive Allosteric Modulators of the Human D2 Dopamine Receptor: Agonists; D(2) dopamine receptor (Homo sapiens), P14416; DiscoveRx PathHunter D2 beta-arrestin, luminescence, 90 min; 100% = 57 uM dopamine signal; activation, % (no concentration beside the values); 360,000 compounds, 0.084% hits; AID 624465, 2012; in the data active = activation above about 40%
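DiscoveRx PathHunter D2 beta-arrestin cells (2,100/well) attached overnight, then compound-stimulated 90 min at 37 C in HBSS/10 mM HEPES/0.1% Tween-20 buffer; beta-galactosidase complementation read by luminescence after 1 h at ambient temperature. Dopamine 57 uM final (EC100) as control.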
D2 PAM-2: HTS Assay for Positive Allosteric Modulators of the Human D2 Dopamine Receptor: Primary Screen for Potentiators. HEK293 T-REx D2, calcium flux, EC20 dopamine potentiation. potentiation, % at 10 µM. 340,000 compounds, 0.34% hits;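 active = potentiation over 3 SD above the plate norm, cut at about 30% in these data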; also: 0% is about no effect
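Primary screen. Calcium kinetics in induced HEK293 T-REx D2 cells: compound pre-addition 180 s, EC20 dopamine, 180 s more.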
* hit, by the source's call; . = no result shown.

SMILES	D2 ag-1	D2 PAM-1	D2 antag	D2 ag-2	D2 PAM-2
COc1cc2ccc(=O)oc2c2ccoc12	0	-36	-31	0	2
CN1CCN(Cc2nc3ccccc3n2C)CC1	2	4	-3	-3	3
CN1CCN(c2oc(-c3ccc(COc4ccccc4)o3)nc2C#N)CC1	0	.	.	.	10
CN1CC=C(c2c[nH]c3ccccc23)CC1	0	-13	75*	-2	-22
COc1cccc(O)c1CN1CCCC(C(=O)c2sccc2C)C1 (stereo not given)	0	-32	8	-4	-18
COc1ccccc1OCCCn1cc(C(=O)c2ccco2)c2ccccc21	2	-6	-10	-4	-1
NCCc1c[nH]c2ccc(F)cc12	5	.	95*	.	-28
C[C@@H]1C(=O)O[C@@H]2[C@H](O)C34[C@@H]5OC(=O)C3(O[C@H]3OC(=O)[C@H](O)C34[C@H](C(C)(C)C)[C@H]5O)[C@@]12O (stereo not given in full)	0	-8	37*	-2	-6
CC(C)(C)c1ccc(C(=O)C2CCCN(C3CCC3)C2)cc1 (stereo not given)	0	-15	37*	0	-16
NCCc1c[nH]c2ccc(C(N)=O)cc12	3	-1	11	-6	-8
CCOC(=O)c1ccc(NC(=O)c2cccn(Cc3ccccc3F)c2=O)cc1	1	.	.	.	11
CCN1CCN(c2ccc(N)cc2C)CC1	4	-18	13	-3	-10
COc1ccc(OC)c(CN2CCCC(C(=O)c3sccc3C)C2)c1 (stereo not given)	0	-26	51*	-4	-25
COC(=O)c1ccc(CN2CCN(Cc3ccccc3)CC2)cc1	0	-12	-5	-1	-19
COc1ccc(C(C)=O)cc1CN1CC=C(c2ccccc2)CC1	3	-10	78*	-1	-27
Cc1ccc(CN2CCC3CCC(C3)C2)c(O)c1 (stereo not given)	.	-4	.	-4	.
CCNc1cc(N2CCNCC2)ccc1[N+](=O)[O-]	0	.	35*	.	-8
O=C1CN=C(c2ccccc2)c2cc(Cl)ccc2N1	.	-9	.	-1	.
COc1ccccc1N1CCN(Cc2ccc(SC)cc2)CC1	-1	-82	79*	-3	-21
CC(=O)N1CCC2(CC1)CC(=O)c1cc(OCC(=O)N3CCC4(CC3)OCCO4)ccc1O2	0	2	0	2	31*
Cc1ccc(S(=O)(=O)N(C)C)cc1NC(=O)C(C)[N+]12CCN(CC1)CC2 (stereo not given)	-7	5	32*	-4	-6
Fc1ccc(C(OCCN2CCCC2)c2ccc(Br)cc2)cc1 (stereo not given)	4	-16	47*	0	-23
CNc1ccc2oc(C[C@H]3O[C@@]4(CC[C@H]3C)O[C@H]([C@H](C)C(=O)c3ccc[nH]3)[C@H](C)C[C@H]4C)nc2c1C(=O)O	96*	-16	62*	-11	-18
CCC1C2Cn3c(nc4ccccc43)C1N(C)O2 (stereo not given)	0	1	10	-2	34*
CCOc1ccc(NC(=O)c2c(O)[nH]c(=O)[nH]c2=O)cc1	.	11	.	2	.
COc1ccccc1N1CCN(Cc2ccc(Cl)cc2Cl)CC1	-2	-35	35*	0	-30
Cc1ccccc1Cn1cccc(C(=O)Nc2nc3ccccc3s2)c1=O	1	.	.	.	.
N#Cc1ccccc1NC(=O)c1cccn(Cc2ccccc2)c1=O	1	.	.	.	17
